Only some compounds are listed: those with a hit (about 1.7% of all), similar ones and a draw of the others.
ZTA DNA inh – counter-screen for EBNA-1 inhibitors: inhibitors of Epstein-Barr virus ZTA; P03206; ZTA-DNA binding, fluorescence polarization; inhibition, % at 11 µM; 320,000 compounds, 0.15% hits; AID 2234; in the data active = inhibition above about 33%
LYPLA1 inh – LYPLA1 inhibitors, primary screen, counter-screen for PME1 inhibitor project, biochemical, fluorescence polarization, FP-Rh probe ABPP | Acyl-protein thioesterase 1 (Homo sapiens), O75608 | recombinant LYPLA1 | inhibition, % at 5.9 µM | 320,000 compounds, 0.16% hits;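 active = inhibition above the mean of all tested compounds plus 3 SD, set per campaign, cut at about 14% in these data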;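 note: inhibitors block serine hydrolase probe labeling of LYPLA1 so polarization falls; 0% = enzyme with DMSO and 100% = wells lacking LYPLA1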
Target sequence (O75608 whole entry, looked up): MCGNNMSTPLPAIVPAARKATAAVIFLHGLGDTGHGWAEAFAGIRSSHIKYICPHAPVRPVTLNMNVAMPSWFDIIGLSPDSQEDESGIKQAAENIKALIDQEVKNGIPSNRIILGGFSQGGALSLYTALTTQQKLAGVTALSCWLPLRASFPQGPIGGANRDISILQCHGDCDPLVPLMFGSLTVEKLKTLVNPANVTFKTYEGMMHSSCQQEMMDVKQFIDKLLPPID
LYPLA2 inh – LYPLA2 inhibitors, primary screen, counter-screen for PME1 inhibitor project, biochemical, fluorescence polarization, FP-Rh probe ABPP | recombinant LYPLA2 | 320,000 compounds, 0.38% hits | Acyl-protein thioesterase 2 (Homo sapiens), O95372 | inhibition, % at 5.9 µM;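 active = inhibition above the screen-wide mean plus 3 SD, limit set per campaign, cut at about 26% in these data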;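 note: 0% = LYPLA2 with DMSO and 100% = wells lacking LYPLA2 enzyme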
PAD4 FP inh – human PAD4 inhibitors, primary screen, biochemical, fluorescence polarization, 1536-well format. recombinant PAD4, RCA probe fluorescence polarization. inhibition, % at 6.36 µM. 330,000 compounds, 0.41% hits;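 active = percent inhibition above a cutoff equal to the mean of all tested compounds plus 3 SD, cut at about 15% in these data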;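 note: 0% = PAD4 with RCA probe and DMSO and 100% = probe without PAD4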
EBNA-1 inh – EBNA-1 DNA-binding inhibitors, primary screen, biochemical, fluorescence polarization. inhibition, % at 14.8 µM. 300,000 compounds, 0.34% hits. AID 1950, 2009; in the data active = inhibition above about 28%
GSTO1 inh – inhibitors of recombinant GSTO1, primary screen, counter-screen for RBBP9 inhibitor project, biochemical, fluorescence polarization; AID 1974, 2009; 300,000 compounds, 1.1% hits; activity-based probe fluorescence polarization; inhibition, % at 5.96 µM; Glutathione S-transferase omega-1 (Homo sapiens), P78417;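 active = inhibition above the campaign mean inhibition plus 3 SD, cut at about 35% in these data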;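 note: 0% = GSTO1-1 with DMSO and 100% = wells lacking GSTO1-1 enzyme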
Target sequence (P78417 whole entry, looked up): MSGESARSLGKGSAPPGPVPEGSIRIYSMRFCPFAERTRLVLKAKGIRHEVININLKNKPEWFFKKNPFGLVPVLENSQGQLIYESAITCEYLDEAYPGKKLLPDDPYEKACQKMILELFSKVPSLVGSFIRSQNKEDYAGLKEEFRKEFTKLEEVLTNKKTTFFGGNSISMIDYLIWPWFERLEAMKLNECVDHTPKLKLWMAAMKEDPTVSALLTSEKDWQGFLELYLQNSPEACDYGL
LYPLA2 confirm – LYPLA2 inhibitors, retest, confirmation, counter-screen for PME1 inhibitor project, biochemical, fluorescence polarization, FP-Rh probe ABPP. shares compounds with LYPLA2 inh. recombinant LYPLA2. inhibition, % at 5.9 µM. 1,100 compounds, 72% hits. AID 2232, 2010;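 active = mean inhibition across replicates above the hit cutoff set in the primary screen, cut at about 26% in these data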;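 note: blocked labeling of the enzyme by serine hydrolase FP-Rh probe lowers polarization; 0% = enzyme with DMSO and 100% = wells lacking LYPLA2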
LYPLA2 gel ABPP – LYPLA2 inhibitors in proteome, late-stage follow-up, gel-based competitive ABPP, fluorescence, assay provider. shares compounds with LYPLA2 inh. rhLYPLA2 in mouse brain proteome, gel ABPP FP-Rh. inhibition, % at 20 µM. 150 compounds, 30% hits. AID 652029, 2013;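 active = inhibition of LYPLA2 enzyme probe labeling above about 50%, limit read from the data; inactive = inhibition below that limit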;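 note: loss of FP-Rh probe labeling of the LYPLA2 gel band measured as band density; 0% = DMSO only control band and 100% = blank gel background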
* = called active by the depositor.

For CC(=O)c1ccc(S(=O)(=O)NC2CC(=O)N(c3ccc(Cl)cc3)C2)cc1 (stereo not drawn) the results were ZTA DNA inh -4, LYPLA1 inh 1, LYPLA2 inh 6, PAD4 FP inh 4, EBNA-1 inh 5 and GSTO1 inh 0.
For COc1ccc(Nc2nc(-c3cccc([N+](=O)[O-])c3)nc3ccccc23)cc1 the results were ZTA DNA inh -11, LYPLA1 inh 5, LYPLA2 inh 37*, PAD4 FP inh -5, EBNA-1 inh 4, GSTO1 inh -1 and LYPLA2 confirm 1.
Screening COc1ccc(N2CCN(C(=O)CCCN3C(=O)c4cccc5cccc(c45)C3=O)CC2)cc1 returned ZTA DNA inh -2, LYPLA1 inh 10, LYPLA2 inh 73*, PAD4 FP inh 1, EBNA-1 inh -8, GSTO1 inh -8, LYPLA2 confirm 63* and LYPLA2 gel ABPP 32.
For O=C(c1ccncc1)N1CCCC(N2CCN(c3cccc(C(F)(F)F)c3)CC2)C1 (stereo not drawn) the results were ZTA DNA inh 11, LYPLA1 inh -2, LYPLA2 inh 26*, PAD4 FP inh 0, EBNA-1 inh -5, GSTO1 inh 3 and LYPLA2 confirm 43*.
For O=C(NCCCN1CCN(c2cccc(Cl)c2)CC1)c1cccc(N2CCCC2=O)c1 the results were ZTA DNA inh -6, LYPLA1 inh 6, LYPLA2 inh 27*, PAD4 FP inh -5, EBNA-1 inh -3, GSTO1 inh 11 and LYPLA2 confirm 33*.
CCOC(=O)C(Cc1ccccc1)c1ccnc2ncnn12 (stereo not drawn) was read as ZTA DNA inh 5, LYPLA1 inh 4, LYPLA2 inh 35*, PAD4 FP inh 3, EBNA-1 inh -7, GSTO1 inh -4 and LYPLA2 confirm 10.
COc1ccc(N2CCN(C(=O)c3ccc(CNS(=O)(=O)c4cccc(OC)c4)cc3)CC2)cc1 was read as ZTA DNA inh -4, LYPLA1 inh 0, LYPLA2 inh 31*, PAD4 FP inh 2, EBNA-1 inh 11, GSTO1 inh -1 and LYPLA2 confirm 16.
For CC(C)(C)c1ccc(C(=O)N2CCC(NC(=O)c3ccccc3)CC2)cc1 the results were ZTA DNA inh 7, LYPLA1 inh -2, LYPLA2 inh 39*, PAD4 FP inh 1, EBNA-1 inh -20, GSTO1 inh 22 and LYPLA2 confirm 37*.
Cn1c2c(c(=O)n(C)c1=O)C(C(F)(F)F)(C(F)(F)F)N=C(c1ccc(Cl)cc1)N2 was read as ZTA DNA inh 16, LYPLA1 inh -1, LYPLA2 inh 56*, PAD4 FP inh -1, EBNA-1 inh 12, GSTO1 inh -12 and LYPLA2 confirm 1.
Screening C/C(=N\N=C(/N)SC1CC(=O)N(c2ccccc2)C1=O)c1cccs1 (stereo not drawn) returned ZTA DNA inh -1, LYPLA1 inh 0, LYPLA2 inh 2, PAD4 FP inh 4, EBNA-1 inh 3 and GSTO1 inh 9.
O=c1[nH]c(Nc2ccccn2)cc2ccccc12 was read as ZTA DNA inh 11, LYPLA1 inh -4, LYPLA2 inh -9, PAD4 FP inh 8, EBNA-1 inh 1 and GSTO1 inh 26.
`O=C(Nc1nc(-c2ccco2)c(-c2ccco2)s1)c1c(F)cccc1Cl` gave ZTA DNA inh 16, LYPLA1 inh -17, LYPLA2 inh -21 and PAD4 FP inh -12.
COc1ccc2c3c(cccc13)C(=O)N(O)C2=O was read as ZTA DNA inh 14, LYPLA1 inh 3, LYPLA2 inh 4, PAD4 FP inh 4, EBNA-1 inh -1 and GSTO1 inh -4.
Screening COc1ccc(CC(=O)Nc2cccc(-c3nnc(-c4ccc(C)cc4)o3)c2)cc1OC returned ZTA DNA inh 10, LYPLA1 inh -3, LYPLA2 inh 31*, PAD4 FP inh 1, EBNA-1 inh 11, GSTO1 inh 0 and LYPLA2 confirm 13.
CSC1=C(C#N)C(=O)NC(c2ccc(Cl)cc2)S1 (stereo not drawn) was read as ZTA DNA inh 5, LYPLA1 inh -4, LYPLA2 inh -1, PAD4 FP inh -1, EBNA-1 inh 0 and GSTO1 inh 7.
`CCCCOC(=O)c1ccc(NC(=O)C(=O)NCc2ccncc2)cc1` gave ZTA DNA inh 12, LYPLA1 inh 3, LYPLA2 inh 35*, PAD4 FP inh 1, EBNA-1 inh 7, GSTO1 inh 2 and LYPLA2 confirm 31*.
Screening CC(=O)c1cccc(OCc2cc(C(=O)N3CCC(N4CCCCC4)CC3)no2)c1 returned ZTA DNA inh -14, LYPLA1 inh -2, LYPLA2 inh -3, PAD4 FP inh -1, EBNA-1 inh -7 and GSTO1 inh 0.
`O=C(COc1cccnc1[N+](=O)[O-])Nc1c(Cl)cccc1Cl` gave PAD4 FP inh -1.
Cc1cc(C#N)c(C)c(SCc2[nH]nc3c2C(c2ccccc2)C(C#N)=C(N)O3)n1 (stereo not drawn) was read as ZTA DNA inh -20, LYPLA1 inh -5, LYPLA2 inh 5, PAD4 FP inh -9, EBNA-1 inh -10 and GSTO1 inh 6.
Screening O=[N+]([O-])c1ccc(SCc2c(F)cccc2Cl)nc1 returned ZTA DNA inh 0, LYPLA1 inh 7, LYPLA2 inh 31*, PAD4 FP inh -2, EBNA-1 inh 3, GSTO1 inh -1 and LYPLA2 confirm 38*.
O=C(NCC1CCN(c2ccc(S(=O)(=O)N3CCOCC3)cc2)CC1)c1ccc(Cl)cc1 was read as ZTA DNA inh -7, LYPLA1 inh 1, LYPLA2 inh 81*, PAD4 FP inh 1, EBNA-1 inh -5, GSTO1 inh 2, LYPLA2 confirm 76* and LYPLA2 gel ABPP 59*.
Screening C/C(C=NNC(=O)Cn1nnc(N)n1)=C\c1ccc(C(C)C)cc1 returned LYPLA2 gel ABPP 69*.
Nc1nc(N)c(N=Nc2ccc(C(=O)O)cc2)c(N)n1 was read as ZTA DNA inh 8, LYPLA1 inh -1, LYPLA2 inh -8, PAD4 FP inh 3, EBNA-1 inh -4 and GSTO1 inh 5.
